Assay outcomes from PubChem.
A selection: hits, their analogues and other compounds. The true share with any hit is near 19%.
DT40 TDP1 CPT: growth inhibition of DT40 Tdp1-/-;hTDP1 cells with camptothecin (screen for TDP1 inhibitors); chicken DT40 Tdp1-/-;hTDP1 cells + 20 nM CPT, ATP luminescence, 48 h; AID 686979; 12% of 420,000 active; Potency, µM (highest dose often 46.2 µM), inactives show at the highest dose activity change, negative = growth inhibition, most hits filed as inhibitors; further: potency means the concentration at half of the fitted maximal effect; nearly all actives have a fitted effect of over 55% in size
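Cell growth measured by CellTiter-Glo luminescence after a minimum 48 h, 37 C compound exposure with 20 nM CPT in Tdp1-knockout DT40 cells stably expressing hTDP1, seeded 400/well; qHTS titration format.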
IL1B secr inh: blocks inflammasome-driven IL-1 beta release | THP-1 LPS/ATP IL-1B secretion, AlphaLISA, 16 h; stronger effect = lower value | activity change, % at 57.5 µM | 4.7% of 360,000 active; in the data active means activity change below about -50%; inconclusive means mostly about -30% to -49%
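THP-1 cells pretreated 1 hr with compounds (up to 57.5 uM final), then stimulated with LPS (250 ng/mL final) plus ATP (1.25 mM final); secreted IL-1B measured by AlphaLISA after 16 hr, decreased signal indicating inhibition.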
HT1080 IDH1KD tx: toxicity to HT-1080 IDH1 knockdown cells (counter line) | 2% of 360,000 active | Potency, µM (titrated, usually from 46.1 µM), inactives show top-dose activity, negative = toxicity, hits mostly cytotoxic | HT-1080 IDH1 knockdown viability, ATP luminescence, 48 h;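 further: potency means the concentration at half of the fitted maximal effect; 0% = DMSO wells and -100% = cell-free medium wells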
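After a 2 h attachment period, IDH1KD HT-1080 cells took pin-transferred compound for 48 h at 37 °C; ATP-based luminescence after 10 min room-temperature reagent incubation reported viability.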
DT40 TDP1 no CPT: qHTS for Inhibitors of human tyrosyl-DNA phosphodiesterase 1 (TDP1): qHTS in cells in absence of CPT; DT40 Tdp1-/- hTDP1 cells, no CPT, ATP luminescence, 48 h; Potency, µM (series often up to 46.2 µM), inactives show top-dose activity change, negative = growth inhibition, usual class: inhibitors; 15% of 420,000 active; further: potency means the concentration at half of the fitted maximal effect; nearly all actives have a fitted effect of over 55% in size
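Chicken DT40 Tdp1-/- cells stably complemented with human TDP1 were seeded at 400 cells/well with DMSO in place of 20 nM camptothecin. After compound pinning, cells grew at least 48 hr at 37 °C; viability read by CellTiter-Glo luminescence.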
HT1080-NT tox: kills 2HG-producing HT-1080-NT fibrosarcoma cells. HT-1080-NT fibrosarcoma viability, CellTiter-Glo ATP luminescence, 48 h. Potency, µM (titrated, usually from 46.1 µM), inactives show top-dose activity, negative = less viability, most hits filed as cytotoxic. 1.6% of 360,000 active. AID 686970;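 further: NT is the 2HG producing partner of a matched IDH1 knockdown line; potency means the concentration at half of the fitted maximal effect; 0% = DMSO-treated cells and -100% = media-only wells without cells; nearly all actives have a fitted effect of over 55% in size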
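Toxicity toward the 2HG-producing NT line was scored as %Activity, normalised to DMSO and no-cell wells, from CellTiter-Glo luminescence after 48 hours' treatment.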
* hit, by the source's call; [ ] = remark or other dose. Unless noted, the call rests on the fitted dose curve; in most records, active means well fitted curve in the direction sought with a large enough effect; inconclusive means small, poorly fitted or top-dose-only effect, or another doubt; inactive means no such curve, though single readings can be large; an effect the other way counts as inactive or inconclusive. Unless noted, on the % scale 0 is the no-effect control and ±100 the full control effect.

Screening CC(C)(C)OC(=O)CC1(C#N)c2ccccc2C(Br)=CN1C(=O)c1ccccc1 (configuration not stated) returned DT40 TDP1 CPT inconclusive, IL1B secr inh -5.8, HT1080 IDH1KD tx inconclusive, DT40 TDP1 no CPT 16.4µM* and HT1080-NT tox -23.9%.
For COCc1c(C(=O)OCC(=O)c2c(N)n(CC(C)C)c(=O)n(C)c2=O)oc2ccccc12 the results were DT40 TDP1 CPT 18.4µM*, IL1B secr inh 3.3, HT1080 IDH1KD tx -1.1%, DT40 TDP1 no CPT 20.6µM* and HT1080-NT tox -10.7%.
`CC1(c2ccccc2)CC(C)(C)n2c(O)c(C3=NC(=S)NC3=O)c3cccc1c32` (configuration not stated) gave DT40 TDP1 CPT inconclusive, IL1B secr inh 34.3, HT1080 IDH1KD tx -1.3%, DT40 TDP1 no CPT 23.1µM* and HT1080-NT tox 0.9%.
`Cc1cccc(OCC(=O)N2CCN(C(=O)c3ccco3)CC2)c1` gave DT40 TDP1 CPT -4.8%, IL1B secr inh -7.9, HT1080 IDH1KD tx 18.9%, DT40 TDP1 no CPT 21.3% and HT1080-NT tox 13.0%.
`COc1ccc(Oc2coc3cc(OC(=O)c4cccs4)ccc3c2=O)cc1` gave DT40 TDP1 CPT -21.3%, IL1B secr inh 11.0, HT1080 IDH1KD tx 7.4%[9.24 µM], DT40 TDP1 no CPT -28.5% and HT1080-NT tox 3.8%.
Screening COc1ccc(/C=C/c2cc(OC)c(OC)cc2CC[N+](C)(C)C)cc1 returned DT40 TDP1 CPT -21.0%[9.04 µM] and DT40 TDP1 no CPT -17.4%[9.04 µM].
Screening Cc1ccc(Cl)cc1Nc1nn2c(=O)c3ccc(C(=O)NC4CCCCC4)cc3nc2s1 returned DT40 TDP1 CPT -18.6% and DT40 TDP1 no CPT -28.2%.
For COc1ccccc1CCNCc1cc2cccc(C)c2nc1-c1cccs1 the results were DT40 TDP1 CPT 3.6% and DT40 TDP1 no CPT -9.9%.
Screening CSc1ccccc1OCc1cc(C(=O)N(C)Cc2ccc(C)o2)no1 returned DT40 TDP1 CPT 16.4µM*, IL1B secr inh -66.8*, HT1080 IDH1KD tx 0.9%, DT40 TDP1 no CPT inconclusive and HT1080-NT tox -0.9%.
`O=C1c2ccccc2NC(c2ccc(O)cc2)N1c1ccccc1` (configuration not stated) gave DT40 TDP1 CPT 10.2%, IL1B secr inh 3.4, HT1080 IDH1KD tx 16.6%, DT40 TDP1 no CPT -8.4% and HT1080-NT tox 11.4%.
CC(CCCC(C)(C)O)NCc1cn[nH]c1-c1ccc2c(c1)OCO2 (configuration not stated) was read as DT40 TDP1 CPT -14.8%, IL1B secr inh 5.3, HT1080 IDH1KD tx 3.7%, DT40 TDP1 no CPT inconclusive and HT1080-NT tox -13.4%.
Cc1ncc(-c2ccc(F)cc2)c(C2CCCN(Cc3cccc(O)c3)C2)n1 (configuration not stated) was read as DT40 TDP1 CPT inconclusive and DT40 TDP1 no CPT 20.6µM*.
`CN(C)CCNC(=O)c1sc2nc(-c3ccccc3)cc(C(F)(F)F)c2c1N` gave DT40 TDP1 CPT inconclusive, IL1B secr inh -98.7*, HT1080 IDH1KD tx 18.4µM*, DT40 TDP1 no CPT 16.4µM* and HT1080-NT tox 23.1µM*.
For COc1cc(-c2cnc3c(NC=O)cc(-c4ccccc4Cl)cn23)cc(OC)c1OC the results were DT40 TDP1 CPT 0.82µM*, IL1B secr inh 126.0, HT1080 IDH1KD tx inconclusive, DT40 TDP1 no CPT 1.03µM* and HT1080-NT tox inconclusive.
C[C@@H](C(=O)NCc1ccccn1)[C@H]1C[C@]1(C)[C@H](NC(=O)OCc1ccccc1)c1ccccc1 was read as DT40 TDP1 CPT 23.1µM*, IL1B secr inh -23.9, HT1080 IDH1KD tx 1.4%, DT40 TDP1 no CPT 16.4µM* and HT1080-NT tox -8.9%.
COc1ccc(/C=N/Nc2nc3ccccc3[nH]2)c(OC)c1OC was read as DT40 TDP1 CPT inconclusive, IL1B secr inh -1.8, HT1080 IDH1KD tx inconclusive, DT40 TDP1 no CPT inconclusive and HT1080-NT tox 0.1%.
Screening COc1ccc(F)cc1-c1cc(NC=O)c2ncc(-c3cccc(C(=O)N(C)C)c3)n2c1 returned DT40 TDP1 CPT inconclusive, IL1B secr inh -15.3, HT1080 IDH1KD tx -22.9%, DT40 TDP1 no CPT 23.1µM* and HT1080-NT tox inconclusive.
CCCCN1C(=O)C(NC(=O)c2ccc(C(C)(C)C)cc2)(C(F)(F)F)C(C(=O)OC)=C1C (configuration not stated) was read as DT40 TDP1 CPT inconclusive and DT40 TDP1 no CPT 23.1µM*.
Screening Cc1nc(SCC(=O)NCC2CCCO2)c2c3c(sc2n1)CCCC3 (configuration not stated) returned DT40 TDP1 CPT inconclusive, IL1B secr inh -1.3, HT1080 IDH1KD tx -1.3%, DT40 TDP1 no CPT inconclusive and HT1080-NT tox -2.8%.
COc1ccc(Cl)cc1NC(=O)CSc1c2c(nc3ccccc13)CCC2 was read as DT40 TDP1 CPT 20.6µM* and DT40 TDP1 no CPT 16.4µM*.
Screening COc1ccc2ccccc2c1/C=N/NC(=O)c1sc(N)c(C#N)c1C returned DT40 TDP1 CPT -3.2%, IL1B secr inh 0.0, HT1080 IDH1KD tx 12.3%, DT40 TDP1 no CPT inconclusive and HT1080-NT tox 5.7%.
Screening COC(=O)c1ccc(-c2nc3ccc(C)cc3o2)cc1 returned DT40 TDP1 CPT 10.3µM*, IL1B secr inh -15.7, HT1080 IDH1KD tx inconclusive, DT40 TDP1 no CPT 8.2µM* and HT1080-NT tox -9.5%.
Screening COc1cc(/C=C2\C(=O)ON=C2c2ccc(Cl)cc2)ccc1O returned DT40 TDP1 CPT 16.4µM*, IL1B secr inh -94.5*, HT1080 IDH1KD tx 8.8%, DT40 TDP1 no CPT 23.1µM* and HT1080-NT tox 7.0%.
CNC[C@H]1Oc2c(NS(=O)(=O)c3ccccc3)cccc2C(=O)N([C@H](C)CO)C[C@@H]1C was read as DT40 TDP1 CPT inconclusive, IL1B secr inh 22.7, HT1080 IDH1KD tx 2.4%, DT40 TDP1 no CPT -7.8% and HT1080-NT tox -10.7%.
`Oc1cccc(C(Nc2nccs2)c2ccc3cccnc3c2O)c1` (configuration not stated) gave DT40 TDP1 CPT 3.66µM*, IL1B secr inh -106.9*, HT1080 IDH1KD tx 18.4µM*, DT40 TDP1 no CPT 4.61µM* and HT1080-NT tox 29.1µM*.
Screening O=C(NCCOc1ccccc1Cl)c1ccc2c(c1)S(=O)(=O)c1cc(Cl)ccc1C2=O returned DT40 TDP1 CPT inconclusive, IL1B secr inh 22.6, HT1080 IDH1KD tx 1.1%, DT40 TDP1 no CPT -27.1% and HT1080-NT tox 9.9%.
